PubChem BioAssay AID720514 (Broad Institute, 2013)
The campaign covered roughly 2,100 compounds. About 300 (14%) were called active. Roughly 2% stayed inconclusive and do not appear here. The list is a sample of the results. Measured potencies and affinities stand elsewhere. A number with no mark means an inactive call.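 Rule for the calls: active = every replicate test run called active, with the signal falling and half-maximal concentration within twice the top valid dose; inconclusive = the replicate test runs disagree in their calls; inactive = every test run inactive, including effects in the opposite direction.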

Assay: inhibitors of PGC1a acetylation in cells, dose response, cell-based, cherry-picked samples (AID 720514);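 note: 0% = neutral control wells and -100% = positive control wells; actives lower the acetylation signal so they count as inhibitors of PGC1a acetylation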
Conditions: U2OS PGC1a acetylation, AlphaLISA, overnight; series mostly up to 19.5 µM; activity change, negative = inhibition: at the top concentration

| SMILES | activity change, negative = inhibition |
| --- | --- |
| CC(=O)c1ccc(N2CCN(C(=O)C(=O)c3c(C)[nH]c4ccccc34)CC2)cc1 | 209% [at 5 µM] |
| CC(=O)c1c(-c2ccccc2)[nH]c2ccccc12 | 30.8% |
| O=C(Nc1cccc(S(=O)(=O)N2CCOCC2)c1)c1ccco1 | 48.2% [at 10 µM] |
| O=C(Nc1ccc2c(c1)OCO2)C1CCN(c2ccc(S(=O)(=O)N3CCOCC3)cc2)CC1 | 43% [at 10 µM] |
| O=C(CC1SC(=NCc2ccccc2)NC1=O)Nc1ccccc1 (stereo unspecified) | 150% [at 10 µM] |
| O=C(CC1CC1)N[C@@H]1CC[C@H](CCNS(=O)(=O)c2ccc(Cl)cc2)O[C@H]1CO | 46% |
| COC(=O)CSc1nc(-c2ccccc2)cc(-c2ccco2)c1C#N | 54.5% |
| COc1cc(Cn2c(N)c(C#N)c3nc4ccccc4nc32)cc(OC)c1 | -2.36% |
| CCC(C)(C)n1nnnc1CN(Cc1ccc(Cl)cc1)Cc1ccco1 | 142% |
| O=C(/C=C/Sc1ncn[nH]1)c1ccc(Cl)cc1 | -92.8% |
| Cc1sc(NC(=O)c2cccs2)nc1-c1ccccc1 | 121% |
| CN1CCN(C(=O)CSc2nc(-c3cccs3)cc(-c3cccs3)c2C#N)CC1 | 84.6% |
| CC(=O)c1ccc(OCC(=O)OCC(=O)Nc2sccc2C(N)=O)cc1 | 164% |
| CCOC(=O)c1c(NC(=O)CSc2cn(CC)c3ccccc23)sc2c1CCC2 | 96.8% |
| CCOC(=O)c1nc(S(C)(=O)=O)ncc1Cl | 158% |
| O=C(c1ccc(NC(=O)C2(c3ccccc3)CCOCC2)cc1)N1CCOCC1 | 45.2% |
| CCOC(=O)c1c(NC(=O)c2ccoc2C)sc2c1CCC2 | 24.4% |
| CC1CCCN(Cc2c(O)ccc3c(=O)c(-c4nc5ccccc5s4)c(N)oc23)C1 (stereo unspecified) | 61.7% |
| Cc1ccccc1S(=O)(=O)NCC[C@@H]1CC[C@H](NC(=O)C2CCOCC2)[C@@H](CO)O1 | 36.8% |
| CC(C)NC(=O)NCC[C@H]1CC[C@H](NC(=O)c2ccc(F)cc2)[C@H](CO)O1 | 28.9% |
| CCC(C)(CC(=O)O)CC(=O)Nc1cc(C(F)(F)F)cc(C(F)(F)F)c1 (stereo unspecified) | 16.3% |

| SMILES | activity change, negative = inhibition |
| --- | --- |
| COc1ccc(-c2nc3c(C)cc(Br)cn3c2Cc2ccc(C)cc2)cc1OC | 73.4% |
| COc1cc(C)c(CN2CCN(S(=O)(=O)c3ccc(Cl)s3)CC2)cc1OC | 148% |
| O=C(CN1CCC(n2nnc3cc(F)ccc32)CC1)Nc1ccc2c(c1)CCC2 | 90.9% |
| CCOC(=O)C1=C[C@@H](C(C)(C)C)N(S(=O)(=O)c2ccc(C)cc2)[C@H]1c1cccc2ccccc12 | 111% |
| Cc1ccccc1S(=O)(=O)N[C@@H]1CC[C@@H](CCn2cc(Cc3ccccc3)nn2)O[C@H]1CO | 26.9% |
| CC(C)(C)C(=O)Nc1sc2c(c1-c1nc3ccccc3[nH]1)CCCC2 | 40.8% |
| CC(Sc1nc2ccccc2s1)C(=O)NC1CCCc2ccccc21 (stereo unspecified) | 53.7% |
| Cc1ccc(CNC(=O)C2CC(c3ccc([N+](=O)[O-])cc3)=NO2)cc1 (stereo unspecified) | 98.5% |
| Cc1coc2cc3oc(=O)c(CCC(=O)NC4CC4)c(C)c3cc12 | 136% |
| Cc1ccccc1-c1ccc([C@@H]2[C@H](CO)N3CCCCN(C(=O)Nc4cccc(F)c4)C[C@@H]23)cc1 | 94.7% |
| CCOc1ccc(N(C)S(=O)(=O)c2cc(-c3cc(C)no3)ccc2OC)cc1 | 116% |
| CCOC(=O)c1ccccc1NS(=O)(=O)c1ccc(OCC)cc1 | 124% |
| COc1ccc(NC(=O)CSC2CC(=O)N(c3ccc4c(c3)OCCO4)C2=O)cc1 (stereo unspecified) | 52.1% |
| COc1ccc(N(C(=O)c2snc(C(N)=O)c2N)C(C(=O)NC2CCCCC2)c2ccc(F)cc2)c(OC)c1 (stereo unspecified) | 53.7% [at 10 µM] |
| COc1ccc(N(C(=O)c2snc(C(N)=O)c2N)C(C(=O)NC2CCCCC2)c2ccc(C)o2)cc1 (stereo unspecified) | 66% |
| CC(C)C(OC(=O)c1cccs1)C(=O)NC1CCCCC1 (stereo unspecified) | 62.8% |
| COc1ccc(N(C(=O)c2snc(C(N)=O)c2N)C(C(=O)NC2CCCC2)c2ccco2)c(OC)c1 (stereo unspecified) | 65.8% |
| COc1ccc(N(C(=O)c2csnn2)C(C(=O)NC2CCCC2)c2cccs2)cc1 (stereo unspecified) | 79.9% |
| C[C@@H]1CN([C@H](C)CO)C(=O)c2c(c3ccccc3n2C)-c2ccccc2CO[C@@H]1CN(C)C(=O)c1ccc(F)cc1 | 205% |
| Oc1ccc(Nc2nnc(-c3ccc(O)cc3)c3ccccc23)cc1 | 115% [at 10 µM] |
| O=C(CC1SC(=Nc2ccc3c(c2)OCCO3)NC1=O)Nc1ccc(F)cc1F (stereo unspecified) | 132% |

| SMILES | activity change, negative = inhibition |
| --- | --- |
| CCOC(=O)C1=C[C@@H](C(C)(C)C)N(S(=O)(=O)c2ccc(C)cc2)[C@H]1c1ccccc1 | 74.6% |
| CC(C)(C)n1nnnc1CN(Cc1ccc(F)cc1)Cc1ccco1 | 77.5% |
| CCOC(=O)c1c(CN2CCN(CC#N)CC2)n(C)c2cc(Br)c(OC)cc12 | 122% [at 10 µM] |
| CCOC(=O)c1c(C)n(C)c2ccc(OCC(O)Cn3nc(C)c(Br)c3C)cc12 (stereo unspecified) | 47.7% |
| O=C(NN1c2ccccc2CCc2ccccc21)c1ccccc1Br | 40.2% |
| CCOCCn1c(CN(Cc2ccccc2)Cc2ccccc2)nc2c1c(=O)n(C)c(=O)n2C | 57.7% |
| CC(=O)Nc1nonc1-c1nc2ccccc2n1Cc1ccccc1 | 61.9% |
| O=C(COCc1cc(-c2ccc3c(c2)OCO3)on1)Nc1cccnc1 | 386% |
| CCOC(=O)CNS(=O)(=O)c1cc(-c2nnc(Nc3ccc4c(c3)OCO4)c3ccccc23)ccc1C | 97.1% |
| O=C(COc1ccc([N+](=O)[O-])cc1)Nc1ccc(C(=O)NCc2cccnc2)cc1 | 222% |
| CCOC(=O)C(NC(=O)c1ccccc1OCC)(Nc1ncccn1)C(F)(F)F (stereo unspecified) | 76% |
| Cc1c(C(=O)OCC(=O)c2c(N)n(CC(C)C)c(=O)n(C)c2=O)oc2ccccc12 | 77.1% |
| Cc1ccc(S(=O)(=O)N2CCN(S(=O)(=O)c3ccc(C)cc3)C2c2ccccc2)cc1 | 114% |
| COc1ccc(C2N(S(=O)(=O)c3ccccc3)CCN2S(=O)(=O)c2ccc(C)cc2)cc1 (stereo unspecified) | 75.1% |
| O=C(NCc1cccs1)c1ccc(Cl)c(S(=O)(=O)N2CCCC2)c1 | 48.1% |
| COc1ccc(C(CNC(=O)c2cccc(N(C)C)c2)N2CCCC2)cc1 (stereo unspecified) | 51% |
| C[C@@H]1CN([C@H](C)CO)C(=O)c2c(c3ccccc3n2C)-c2ccccc2CO[C@@H]1CN(C)C(=O)[C@H](C)c1ccccc1 | 334% |
| COc1cc(CNC(=O)c2cc(-c3cc(C)cc(F)c3)n[nH]2)cc(OC)c1 | 58.1% |
| Cc1ccc(NC(=O)c2c(C(F)(F)F)nn(C)c2SCc2ccc(Cl)cc2)cc1C | 98.7% |
